# Reference: PubChem BioAssay
# The source made the active and inactive calls.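 The calls were made as follows: active = growth inhibition above 50% at the single 2 µM test dose, taken to imply half-maximal potency below 2 µM; inactive = the rest.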
# Assay: antimalarial activity against Dd2 strain (AID 2302);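 also: 0% = DMSO untreated growth and 100% = chloroquine plus artemisinin killed control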
# Conditions: P. falciparum Dd2 in RBCs, LDH growth readout, 72 h; at 2 µM; stronger effect = higher value
row,Compound,growth inhibition
1,Cc1[nH]c(C)c(-c2ccc(OCc3cc(C(F)(F)F)cc(C(F)(F)F)c3)nc2)c(=O)c1Cl,96% (active)
2,COc1cc(C)c(NC(=O)c2cccc3c(=O)c(C)c(-c4ccccc4)oc23)cc1OC,32% (inactive)
3,Cc1c(CNCCCNc2cc(=O)c3ccccc3[nH]2)sc(C(F)F)c1Br,29% (inactive)
4,C[C@@H](C(N)=O)N1CCCCC1c1ccc(OCc2cccc(F)c2)cc1 (stereo not given in full),96% (active)
5,O=[N+]([O-])c1ccc2c(-c3ccccc3)c(-c3ccccc3)n(O)c2c1,11% (inactive)
6,CN1CCC(c2c[nH]c3ccc(NC(=O)Nc4ccc(-c5ccncc5)cc4Cl)cc23)CC1,7% (inactive)
7,O=C(Nc1ccc(Cl)c(Cl)c1)N1CCc2cc3nccc(N4CCN5CCC[C@H]5C4)c3cc21,75% (active)
8,CNC(=O)c1cnc(Nc2ccc(OCC(O)CN(C)C)cc2)nc1Nc1cccc(OC)c1 (stereo not given),97% (active)
9,CC(=O)Nc1ccc(CN(Cc2ccc(OC(C)(C)C)cc2)Cc2ccc3c(c2)OCCO3)cc1,75% (active)
10,O=C(NCC1CCC(C(=O)NCc2cccc(C(F)(F)F)c2)CC1)c1ccc(O)c(-c2ccc(Cl)c(Cl)c2)c1 (stereo not given),41% (inactive)
11,CC1(C)N=C(N)N=C(N)N1c1ccc(Cl)c(Cl)c1,56% (active)
12,CCOc1ccc(-c2cc3nc(C4CCNCC4)c(C(=O)Nc4ccc(C)cc4Cl)cn3n2)cc1,22% (inactive)
13,O=C(/C=C/c1ccc(Cl)c(Cl)c1)NCCCCCN1CCCC(C(=O)Nc2cccc(Cl)c2)C1 (stereo not given),2% (inactive)
14,N#Cc1cccc(-c2cccc(C(=O)NC3CCC(CCN4CCc5ccc(C#N)cc5CC4)CC3)c2)c1 (stereo not given),57% (active)
15,COc1cccc2c(NCc3ccccc3)nc(NCCCN3CCCCC3C)nc12 (stereo not given),2% (inactive)
16,COc1cc(C=CC(=O)N2CCC(CCN3CCC(c4c[nH]c5ccccc45)CC3)CC2)cc(OC)c1,23% (inactive)
17,Cc1cc(Cl)ccc1OC(C)C(=O)N1CCc2ccccc21 (stereo not given),78% (active)
18,Cc1nc(-c2cccc(Nc3nccc(NCC(O)c4ccccc4)n3)c2)cs1 (stereo not given),82% (active)
19,CC(C)(C)c1ccc(S(=O)(=O)Nc2ccccc2Cn2nc(N3CCNCC3)ccc2=O)cc1,97% (active)
20,CCn1ccc2c(N3CCCS3(=O)=O)cc(C(=O)N[C@@H](Cc3ccccc3)[C@H](O)CNC(C)(C)CCCC(C)C)cc21,98% (active)

row,Compound,growth inhibition
1,O=C(CC(=O)C(F)(F)F)c1ccccc1[N+](=O)[O-],95% (active)
2,CCOc1ccc(Br)cc1/C=C/C(=O)Nc1ccc2c(c1)CN(C)CCC2,37% (inactive)
3,COc1ccc2nccc(NN=Cc3ccccc3)c2c1,99% (active)
4,CN(C(=O)/C=C/c1cc(C(F)(F)F)ccc1F)C1CCN(CCCCCNC(=O)/C=C/c2ccc(Cl)c(Cl)c2)CC1,68% (active)
5,Nc1cnc(C#Cc2cc3ncnc(N(CCN4CCOCC4)c4ccc(OCc5cccc(F)c5)c(Cl)c4)c3s2)cn1,57% (active)
6,Cc1nnsc1C(=O)Nc1ccc(-c2cccc(-c3nc4c(C)cccc4[nH]3)c2)cc1,47% (inactive)
7,O=[N+]([O-])c1ccc(C(O)CNCCc2ccccc2)cc1OCc1ccccc1 (stereo not given),67% (active)
8,COc1cc2ccccc2c(OC)c1CCNCCCCNCCc1c(OC)cc2ccccc2c1OC,30% (inactive)
9,COc1ccc(Cl)cc1N1CCN(CCCNC(=O)c2ccc(-c3nc4cc(Cl)c(F)cc4[nH]3)c(F)c2)CC1,91% (active)
10,c1ccc2c(c1)CN(Cc1cc3ccccc3[nH]1)CC1(CCN(Cc3c[nH]c4cnccc34)CC1)O2,62% (active)
11,Oc1ccc(CCNc2nc(NCCCOc3cccc(CN4CCCCC4)c3Cl)nc(N3CCNCC3)n2)cc1,22% (inactive)
12,O=C(CC1CCCC1)Nc1ccc2c(c1)CCC2,-2% (inactive)
13,CCN1CCN(C(=O)NC(C(=O)N(C)Cc2ccc(-c3ccc(C(F)(F)F)cc3)cc2)c2cccs2)C(=O)C1=O (stereo not given),95% (active)
14,Oc1c(CN2CCC(Cc3ccccc3)CC2)cc(Cl)c2cccnc12,94% (active)
15,C=C[C@]1(C)C[C@@H](OC(=O)NC(=O)CCCS(=O)(=O)c2nnc(C)s2)[C@]2(C)[C@H](C)CC[C@]3(CCC(=O)[C@H]32)[C@@H](C)[C@@H]1O,97% (active)
16,COc1c(C2CCN(CCCCNC(=O)c3ccc(-c4ccc(C(=O)C(F)(F)F)cc4)cc3)CC2)ccc2c1CCCC2,33% (inactive)
17,O=C(NC1CCCc2ccccc21)C1CCCN(C(=O)c2ccc(O)c(-c3ccc(Cl)c(Cl)c3)c2)C1 (stereo not given),54% (active)
18,CC(=O)Nc1ncc(C(=O)Nc2cccc(-c3cccc(-c4nc5ccccc5[nH]4)c3)c2)s1,38% (inactive)
19,CCN(CC)C(=O)C1CCCN(C(=O)Nc2cc(C(F)(F)F)cc(C(F)(F)F)c2)C1 (stereo not given),98% (active)
20,CCC(C)NS(=O)(=O)c1ccc2nc(Nc3ccc(C)cc3)n([C@H](C)C(C)(C)C)c2c1 (stereo not given in full),98% (active)
